Compound activity as filed in PubChem BioAssay.
Only some compounds are listed: those with a hit (about 19% of all), similar ones and a draw of the others.
KB-V1 cytotox = qHTS assay for MDR1-selective chemotherapeutics: Primary screen using the drug-selected MDR subline cells KB-V1; KB-V1 MDR cells viability, CellTiter-Glo, 72 h; Potency, µM (doses to about 46.1 µM), actives largely listed as cytotoxic; actives 3.4% (n = 400,000); AID 1347076, 2019; note: nearly all actives have a fitted effect of over 60% in size
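Cytotoxicity toward P-gp-expressing KB-V1 cells was determined as loss of CellTiter-Glo luminescence after 72 h at 37 degrees C. Compounds were tested in quantitative HTS format across a concentration range, with curves fitted to normalized data.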
HT1080 IDH1KD tx = qHTS for induction of synthetic lethality in tumor cells producing 2HG: qHTS for the HT-1080-IDH1KD cell line; HT-1080 IDH1 knockdown viability, ATP luminescence, 48 h; Potency, µM (top dose mostly 46.1 µM), without a hit: at the top dose activity, negative = toxicity, actives largely listed as cytotoxic; actives 2% (n = 360,000);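 note: 0% = DMSO wells and -100% = cell-free medium wells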
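Luminescent ATP read-out (CellTiter-Glo, 10 min at room temperature) after 48 h compound exposure at 37 °C gave viability of IDH1-knockdown HT-1080 cells. Activity was normalised to DMSO and cell-free wells, then fitted as concentration-response curves.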
TDP1 cell CPT = qHTS for Inhibitors of human tyrosyl-DNA phosphodiesterase 1 (TDP1): qHTS in cells in presence of CPT; chicken DT40 Tdp1-/-;hTDP1 cells + 20 nM CPT, ATP luminescence, 48 h; Potency, µM (highest dose often 46.2 µM), for the others: at the top dose activity change, negative = growth inhibition, most hits filed as inhibitors; actives 12% (n = 420,000); note: nearly all actives have a fitted effect of over 55% in size
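Chicken DT40 Tdp1-/- cells complemented with human TDP1, 400 cells/well, exposed to compounds plus 20 nM camptothecin for at least 48 h at 37 C; viability read as ATP content by CellTiter-Glo luminescence.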
KB-3-1 cytotox = qHTS assay for MDR1-selective chemotherapeutics: Primary screen using the parental adenocarcinoma cell KB-3-1 | KB-3-1 viability, CellTiter-Glo ATP luminescence, 72 h | Potency, µM (doses to about 46.1 µM), actives largely listed as cytotoxic | actives 1.4% (n = 400,000) | AID 1347075, 2019; note: nearly all actives have a fitted effect of over 60% in size
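KB-3-1 parental drug-naive adenocarcinoma cells in DMEM/10% FBS, incubated 72 h at 37 C with pin-transferred compounds across a concentration series. Viability by CellTiter-Glo luminescence; concentration-response curves fitted after normalization.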
HT1080-NT tox = qHTS for induction of synthetic lethality in tumor cells producing 2HG: qHTS for the HT-1080-NT fibrosarcoma cell line; HT-1080-NT fibrosarcoma viability, CellTiter-Glo ATP luminescence, 48 h; actives 1.6% (n = 360,000); Potency, µM (top dose mostly 46.1 µM), without a hit: top-dose activity, negative = less viability, actives largely listed as cytotoxic;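 note: NT is the 2HG producing partner of a matched IDH1 knockdown line; 0% = DMSO-treated cells and -100% = media-only wells without cells; nearly all actives have a fitted effect of over 55% in size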
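A 48-hour cytotoxicity screen used HT-1080-NT cells plated 2 hours before compound delivery. ATP-based CellTiter-Glo luminescence measured viability, normalized to DMSO and no-cell controls.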
DT40 TDP1 no CPT = qHTS for Inhibitors of human tyrosyl-DNA phosphodiesterase 1 (TDP1): qHTS in cells in absence of CPT; DT40 Tdp1-/- hTDP1 cells, no CPT, ATP luminescence, 48 h; Potency, µM (top dose mostly 46.2 µM), for the others: at the top dose activity change, negative = growth inhibition, most hits filed as inhibitors; actives 15% (n = 420,000); AID 686978, 2013; note: nearly all actives have a fitted effect of over 55% in size
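Readout: luminescence from CellTiter-Glo after 30 min in the dark at RT. Cells: DT40 Tdp1-/- with stable hTDP1, 400/well. Exposure: compounds alone, ≥48 hr, 37 °C.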
* hit, by the source's call; i = inactive; ? = inconclusive; / = no result shown; [ ] = remark or other dose. Calls come from the whole dose curve; as a rule, active = well fitted curve in the direction sought with a large enough effect; inconclusive = small, poorly fitted or top-dose-only effect, or another doubt; inactive = no such curve, though single readings can be large; an effect the other way counts as inactive or inconclusive. Unless noted, % is set by controls: 0 for no effect and ±100 for the full control effect; potency is the fitted concentration of half-maximal effect.

SMILES	KB-V1 cytotox	HT1080 IDH1KD tx	TDP1 cell CPT	KB-3-1 cytotox	HT1080-NT tox	DT40 TDP1 no CPT
CCCCc1ccc(NC(=O)C(=O)NCCN2CCN(Cc3ccc([N+](=O)[O-])cc3)CC2)cc1	?	-1%	3.3µM*	i	0%	0.73µM*
O=C(CSC1=NCCS1)NC(c1ccccc1)c1ccccc1	i	?	?	i	?	16µM*
COc1ccc(C)cc1NC(=O)N1CCC(CN2CCC(C)CC2)CC1	i	/	1%	i	/	1%
C[C@H](CO)N1C[C@H](C)[C@@H](CN(C)Cc2cccc(C(F)(F)F)c2)OCc2cnnn2CCCC1=O	i	3%	?	i	3%	?
CC/C(=C\C(=O)c1ccncc1)Nc1ccc(O)cc1	i	-12%	?	i	-1%	21µM*
CCOC(=O)c1c(NC(=O)CSc2nnc(-c3ccco3)o2)sc(C)c1C	i	-8%	-29%	i	-4%	-20%
CCC(C(=O)NC1CCCC1)N(C(=O)c1snc(C(N)=O)c1N)c1ccc(OC)cc1 (stereo not drawn)	i	17%	?	i	-1%	13%
O=C(Cc1ccccc1Cl)Nc1cc(S(=O)(=O)N2CCOCC2)ccc1N1CCOCC1	16µM*	11%	-9%	i	5%	-15%
COc1ccc([C@H]2C[C@H](n3cc(COC(=O)c4ccccc4)nn3)[C@@H](O)CN2Cc2cccs2)cc1	i	6%	?	i	-7%	18µM*
O=C1OCCN1c1c(-c2ccccc2)c(N2CCOCC2)nc2ccccc12	i	-8%	12µM*	i	0%	15µM*
Cc1ccc(S(=O)(=O)NC2=C(N3CCN(c4ccccc4F)CC3)C(=O)c3ccccc3C2=O)cc1	?	17%	23µM*	?	14%	?
COc1ccc(C2NC(=O)NC(c3ccccc3)=C2c2nc3ccccc3s2)cc1 (stereo not drawn)	?	?	14µM*	i	?	?
O=C(CCc1nc2cccnc2n1-c1ccccc1)Nc1ccc(Cl)c(Cl)c1	i	/	?	i	/	18µM*
CCC(C)[C@H](NC(=O)[C@@H]1Cc2c([nH]c3ccccc23)C2c3ccccc3C(=O)N21)C(=O)NCC1CCCO1 (stereo partly drawn)	i	-17%	?	i	2%	16µM*
O=C(NC1CC1)[C@@H]1C[C@H](Sc2nc3ccccc3[nH]2)CN1CC1CCCCC1	/	/	-9%	/	/	?
COc1ccc2c(Cl)c(C(=O)NN)sc2c1	?	0%	-8%	i	?	-11%
CCCN(C(=O)c1cc2c(=O)oc3ccccc3c2s1)c1ccccc1C	i	/	18µM*	?	/	?
CCOC(=O)Cc1nnc(NC(=O)C(CC)Sc2nc(C)cc(=O)[nH]2)s1 (stereo not drawn)	i	6%	?	i	?	16µM*
COc1ccc(-c2noc(CSc3nnc(Cc4ccccc4)n3-c3ccc(Cl)cc3)n2)cc1	12µM*	?	?	i	?	?
O=C(NC1CC1)c1ccc(S(=O)(=O)NC2CCCCCC2)cc1	16µM*	-28%	?	i	-3%	?
O=C1OC(c2ccccc2)(c2ccccc2)c2ccccc21	i	-14%	?	i	-24%	?
COc1cc(OC)c(NC(=O)c2oc3ccc4c(c3c2C)C(=O)CC(C)(C)O4)cc1Cl	i	/	0%	i	/	-6%
CCN(C(=O)c1cc2c(=O)oc3ccc(C)cc3c2s1)c1ccccc1C	i	/	?	i	/	?
CCOC(=O)/C(=C\c1ccccc1)C(=O)c1cc(C(C)=O)c(Nc2ccccc2)s1	?	6.3µM*	8.2µM*	i	-10%	9.2µM*
CN1C2C(Br)CCCCN2c2ccc(F)cc2S1(=O)=O (stereo not drawn)	i	13%	-4%	i	5%	-23%
SMILES	KB-V1 cytotox	HT1080 IDH1KD tx	TDP1 cell CPT	KB-3-1 cytotox	HT1080-NT tox	DT40 TDP1 no CPT
COC(=O)[C@@]12C[C@@H](CC(=O)N3CCSCC3)C(=O)N(Cc3ccccc3)C1=CCC(C)(C)C2	?	0%	-16%	i	5%	?
CCN(Cc1ccccc1)S(=O)(=O)c1c(C)[nH]c(C)c1C(=O)N1CCCC1	i	-11%	-4%	?	-2%	-8%
COc1ccccc1-n1c(=O)c2c3c(sc2n2c(=S)[nH]nc12)CCC3	i	2%	-15%	i	-1%	-20%
Cc1nn(-c2ccccc2)c2nc(C3CC3)cc(C(=O)NCc3ccccc3Cl)c12	/	/	?	/	/	23µM*
CC(=O)c1cccc(OCC(O)CNCCOc2ccc(C)cc2)c1 (stereo not drawn)	i	-14%	-5%	i	-8%	-3%
COc1cccc(C(=O)N(Cc2cc3cc(C)ccc3[nH]c2=O)C(C)C)c1	i	-6%	-22%	i	-2%	?
Cc1ccc(S(=O)(=O)Nc2ccccc2N2CCCCC2)cc1	?	?	?	?	?	16µM*
O=C(NC1CCCCC1)C(c1cccs1)N(Cc1cccs1)C(=O)c1cccs1 (stereo not drawn)	?	?	18µM*	i	?	16µM*
O=S(=O)(NCC1CCCO1)c1ccccc1 (stereo not drawn)	i	0%	-5%	i	-6%	6%
